Common to all, as to experiment: NCI-60 one-dose screen, 48 h (100 = growth as untreated, 0 = no growth, -100 = all killed)
Holding throughout (settings): 10 µM

Assay [1] deals with HCT-15 colon.
For assay [2], the system named is HT29 colon.
The test system of assay [3] is SNB-19 CNS.
In assay [4] the test system is U251 CNS.
Assay [5] has as its system PC-3 prostate.
For assay [6], the system named is SK-MEL-5 melanoma.
The subject of assay [7] is UACC-62 melanoma.
The subject of assay [8] is LOX IMVI melanoma.
Assay [9] has as its system SK-MEL-28 melanoma.
For assay [10], the system named is SK-MEL-2 melanoma.
The test system of assay [11] is EKVX NSCLC.
The test system of assay [12] is SN12C renal.
For assay [13], the system named is UO-31 renal.
Assay [14] relates to TK-10 renal.
For assay [15], the system named is ACHN renal.
Assay [16] relates to CAKI-1 renal.
For assay [17], the system named is A498 renal.
In assay [18] the test system is CCRF-CEM leukemia.
For assay [19], the system named is MOLT-4 leukemia.

Among the data in PubChem BioAssay (NCI) are growth values, retold here.

About 83,000 compounds went through this panel and 20% of them were active in at least one assay; those are over-represented in the sample as a whole.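 The test compound was applied at a single concentration to cells in 96-well plates for 48 hours, and percent growth was recorded.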 Values without a mark were called inactive. Calls of active or inactive are those of the source. The calls were made as follows: active = growth percent below 10; inactive = the rest.

Regarding `CN1C(=O)N(C)C2SC(N/N=C/c3ccccc3F)=NC21` (configuration not stated), the growth is 28.2% in assay [1]; 28.2% in [2]; 63.4% in assay [3]; 51.2% in assay [4]; 81.5% in assay [5]; 57.9% in assay [6]. The growth in [7] is 26.8%; in [8], 50.2%; in assay [9], 69.2%; in assay [10] it was 56.4%; in assay [11] it was 86.4%; in [12] it was 71.3%. In addition, the growth in assay [13] was 60.6%; in assay [14] it was 83.6%; in assay [15], 85.5%; in assay [16], 67.4%; in assay [17] it was 82.4%; in assay [18], 67.3%. In assay [19], the growth was 44.5%.

Regarding `COc1ccc([C@H]2C(C(=O)c3ccc(Cl)cc3)C3(N[C@@H]2c2ccccc2)C(=O)Nc2ccc(Cl)cc23)cc1` (some centres not stated), the growth in assay [1] is -23% (active); in assay [2], -50.8% (active); in assay [3] it was 16%; in assay [4], -33.9% (active); in [5], 18.1%; in assay [6], 4.07% (active). For the same compound, the growth in assay [7] was -63.1% (active); in assay [8] it was -100% (active); in assay [9], 4.54% (active); in [10] it was -65.5% (active); in [11] it was 4.5% (active); in assay [12], -86.5% (active). The growth is -1.98% (active) in [13]; 9.59% (active) in [14]; 1.5% (active) in assay [15]; 4.6% (active) in [16]; 10.4% in assay [17]; 21.9% in [18]. Moreover, the growth in assay [19] is 12.1%.

As to `O=C(NO)c1ccc(CN2CCN(c3nc(-c4ccccc4)c4ccccc4n3)CC2)cc1`, the growth was 22.5% in assay [1]; 30.4% in [2]; 22.8% in [3]; 15.2% in assay [4]; 30.8% in assay [5]; -95.9% (active) in [6]. Moreover, the growth in assay [8] is -60.6% (active); in assay [9], 24.1%; in [10], 67.4%; in [11] it was 16%; in [12], 15.9%; in assay [13], -11.6% (active). The growth in [14] was 19.7%; in assay [15] it was 4.08% (active); in assay [16], 6.42% (active); in assay [17] it was 61.4%; in [18], 12%; in [19], 22.9%.

With `O=C(Nc1cc(Cl)cc(Cl)c1)Nc1cc(Cl)cc(Cl)c1`, the growth was -23.1% (active) in assay [1]; -20.9% (active) in assay [2]; 5.6% (active) in assay [3]; -23.2% (active) in assay [4]; 0.387% (active) in assay [5]; -100% (active) in assay [6]. Besides, the growth in assay [7] was -66.1% (active); in [8] it was -91.1% (active); in assay [9], -12.1% (active); in assay [10] it was -48.4% (active); in assay [11] it was -12% (active); in assay [12], -34.3% (active). For the same compound, the growth in assay [13] is -8.17% (active); in assay [14], 0.158% (active); in assay [15], -19.4% (active); in assay [16] it was -32.4% (active); in assay [17] it was -18.3% (active); in [18], -33.5% (active). Besides, the growth in [19] is -36.2% (active).

`CC(=O)c1ccc(Nc2nc(SCCC(C)C)nc(-c3ccc(F)cc3)c2C#N)cc1`: the growth was 63.8% in assay [1]; 47.9% in [2]; 20.4% in assay [3]; 2.09% (active) in assay [4]; 80.2% in assay [5]; 93.8% in assay [6]. Moreover, the growth was 89.8% in [7]; 5.44% (active) in [8]; 83.5% in assay [9]; 117% in assay [10]; 52.7% in assay [11]; 22.7% in [12]. Further, the growth was 24.7% in assay [13]; 6.32% (active) in assay [14]; -42.9% (active) in assay [15]; 16.2% in assay [16]; 15.6% in [17]; 86.9% in [18]. Further, in assay [19], the growth was 76.9%.

Regarding `CCN1CCN(c2ccc(NC(=O)Nc3ccc(-c4cc(C(=O)NC(C)C)c5ncccc5n4)cc3)cc2C(F)(F)F)CC1`, the growth is -93.5% (active) in [1]; -82.3% (active) in [2]; -81.7% (active) in [3]; -89.5% (active) in assay [4]; -55.3% (active) in assay [5]; -100% (active) in assay [6]. In addition, the growth in assay [7] was -93.3% (active); in [8] it was -100% (active); in assay [9], -98.9% (active); in assay [10], -71% (active); in [11], -91.5% (active); in assay [13] it was -94.5% (active). Moreover, the growth in [14] is -92.7% (active); in assay [15] it was -93.1% (active); in [16] it was -95.2% (active); in assay [17], -99.1% (active); in assay [18], -44.5% (active).

On to `COc1cc(-c2nc3cc(Cl)c(Cl)cc3[nH]2)ccc1OCc1nnc(-c2ccc(Br)cc2)o1`, for which the growth in [1] is 3.31% (active); in assay [2], 10%; in [3], 41.5%; in [4], 1.03% (active); in [5], -15.8% (active); in assay [6] it was 3.12% (active). In addition, the growth was -42.1% (active) in [7]; -25% (active) in assay [9]; 0.585% (active) in assay [10]; 14.3% in [11]; -39.2% (active) in assay [12]; -91.1% (active) in [13]. Also, the growth in [14] is -43.4% (active); in assay [15], -100% (active); in assay [16], -76.6% (active); in [17] it was -86.5% (active); in [18], 7.7% (active); in assay [19] it was -7.63% (active).

Take `CC1(c2ccccc2)NC(=O)N(CC(=O)Nc2ccc(C(=O)/C=C/c3ccccc3)cc2)C1=O` (configuration not stated): the growth in assay [1] was 2.92% (active); in assay [2], -23% (active); in assay [3], 66.1%; in assay [4], -15.2% (active); in assay [5] it was 31.6%; in [6] it was 20.4%. The growth in assay [8] is -72% (active); in [9], 62.3%; in [10], 75.3%; in [11], 58.2%; in [12], 68.7%; in [13], 52.9%. The growth was 92.1% in [14]; 60.3% in assay [15]; 61.9% in assay [16]; 104% in assay [17]; 35.7% in assay [18]; 22.9% in assay [19].
